Sampled rows, rich in hits. Any-hit rate of the full collection: about 4.3%.
esBAF inh = blocks esBAF chromatin remodeling in mouse ES cells; Bmi1-luciferase knock-in reporter, 24 h; 100% = twice the neutral-well signal; reporter increase, % at 12.5 µM; 350,000 compounds, 2% hits; AID 602393; in the data active = activation above about 40%; inconclusive = no clear call, values can overlap the other calls;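 note: 0% = median of the plate's neutral control wells and 100% = double that signal; a rise in the Bmi1 reporter signal indicates esBAF inhibition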
AF4-AF9 inh = MLL-AF4/AF9 protein interaction inhibition | P42568 | AlphaScreen, biotin-AF4 peptide binding to FLAG-AF9 | inhibition, % at 10 µM | 350,000 compounds, 0.47% hits | AID 651704;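 active = every replicate reaching a set inhibition limit, whatever the replicate mean, cut at about 25% in these data; inconclusive = mean inhibition reaches that limit but some replicates miss it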;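 note: 0% = plate neutral control median and 100% = total signal loss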
Wnt bcat act = activators of Wnt/beta-catenin signaling; 300,000 compounds, 1.2% hits; activation, % at 9.35 µM; Wnt/beta-catenin reporter cell assay, activator, plate reader; AID 743398; in the data active = activation above about 30%, passing the limit was not always enough; inconclusive = no clear call, values can overlap the other calls;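 note: 0% = neutral control wells and 100% = positive control wells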
FGF22 binding = shifts melting point of recombinant human FGF22; Q9HCT0; recombinant FGF22 thermal shift, SYPRO orange fluorescence; percent of sucrose octasulfate shift, DMSO zero; activity (Tm shift, normalised), % at 9.99 µM; 340,000 compounds, 1.5% hits; AID 651658;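 active = mean Tm shift, scaled 0 neutral to 100 positive control, at about 1.3% or above, every replicate too, limit read from the data; inconclusive = no clear call, values can overlap the other calls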
Target sequence (Q9HCT0 whole entry, looked up): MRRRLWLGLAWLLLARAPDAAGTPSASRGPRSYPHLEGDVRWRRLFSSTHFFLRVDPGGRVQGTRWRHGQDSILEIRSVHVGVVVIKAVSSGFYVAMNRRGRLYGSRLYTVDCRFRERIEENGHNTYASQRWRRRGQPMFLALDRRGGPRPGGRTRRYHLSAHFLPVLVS
MITF act = MITF TRPM1 promoter activation in melanoma cells; SK-MEL-5 TRPM1-promoter luciferase, 24 h; % of positive control, neutral wells = 0; AID 588334; 300,000 compounds, 0.75% hits; activation, % at 12.5 µM;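 active = mean activation of at least 80% with every replicate also reaching 80%; inconclusive = mean reaches 80% but some replicate falls short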;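 note: 0% = neutral control wells and 100% = parthenolide positive control wells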
SMARCA2 activ = SMARCA2 function activation, primary screen; activation, % at 9.1 µM; 370,000 compounds, 1% hits; MG213 cells, MMTV-luciferase reporter, dexamethasone, overnight; AID 652017; in the data active = activation above about 7.8%;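 note: 0% = vehicle wells and 100% = reference activator wells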
* = called active by the depositor.

For O=C(Nc1ccc2ccccc2c1)c1cc(F)c(F)cc1Cl the results were esBAF inh 78*, AF4-AF9 inh -2, Wnt bcat act 15, FGF22 binding 0 and SMARCA2 activ 4.
COc1ccc(C(=S)Nc2ccc(C)cc2)cc1 was read as MITF act 109* and SMARCA2 activ 4.
C[C@@H](NC(=O)C[C@@H]1CC[C@H](NC(=O)c2cccnc2)[C@H](CO)O1)c1ccccc1 was read as esBAF inh -3, AF4-AF9 inh -2 and FGF22 binding 0.
For Cc1ccc(-c2nc(NCc3ccco3)n(S(C)(=O)=O)n2)cc1 the results were esBAF inh 40, AF4-AF9 inh 5, Wnt bcat act -21, FGF22 binding 0, MITF act 26 and SMARCA2 activ 3.
Screening COc1ccc(C#Cc2ccc([C@H]3[C@H](CO)N4CCCCN(Cc5ccccc5F)C[C@@H]34)cc2)cc1 returned esBAF inh -7, AF4-AF9 inh 32* and FGF22 binding 0.
Screening COc1cccc(-c2nnc(SC(C(=O)c3c[nH]c4ccccc34)c3ccccc3)n2C)c1 (stereo not drawn) returned AF4-AF9 inh -4, Wnt bcat act -21, FGF22 binding 43*, MITF act -6 and SMARCA2 activ -1.
For C[C@@H]1CN([C@@H](C)CO)C(=O)c2cc(C3=CCCC3)cnc2O[C@H]1CN(C)C(=O)Nc1ccc(C(F)(F)F)cc1 the results were esBAF inh 2, AF4-AF9 inh -1 and FGF22 binding 0.
`CC=Cc1ccc2n(c1=O)C[C@@H]1[C@@H](CO)[C@H](C(=O)NCc3ccccc3)[C@H]2N1S(C)(=O)=O` (mixture of isomers) gave esBAF inh -5, AF4-AF9 inh 0 and FGF22 binding 0.
For COc1ccc(CNC(=O)N(C)C[C@H]2OCc3ccccc3-c3ccccc3C(=O)N([C@H](C)CO)C[C@@H]2C)cc1 the results were esBAF inh -1, AF4-AF9 inh -3 and FGF22 binding 0.
For COC(=O)c1cc(C)oc1C the results were SMARCA2 activ -2.
For CN(C)C(=O)C[C@@H]1CC[C@H]2[C@@H](COC[C@H](O)CN2CC2CCCC2)O1 the results were esBAF inh -5, AF4-AF9 inh -19 and FGF22 binding 0.
`O=C(CCCCC(=O)OC1CCCCC1)OC1CCCCC1` gave esBAF inh 0, AF4-AF9 inh -1, Wnt bcat act -6, FGF22 binding 43*, MITF act 8 and SMARCA2 activ -4.
`C[C@H](CO)N1C[C@H](C)[C@H](CN(C)Cc2ccc(Cl)c(Cl)c2)Oc2c(NC(=O)C3CCOCC3)cccc2C1=O` gave esBAF inh -1, AF4-AF9 inh 1 and FGF22 binding 0.
Screening Cc1ccc(CSc2nnc(C)c(=O)[nH]2)cc1 returned AF4-AF9 inh 0, Wnt bcat act -4, FGF22 binding 43*, MITF act 17 and SMARCA2 activ 0.
COc1ccc2c3c([nH]c2c1)[C@H](CO)N(C(=O)c1ccc(F)cc1)CC31CN(C)C1 was read as AF4-AF9 inh 3 and FGF22 binding 0.
`COc1ccc(C(=O)c2c[nH]c3ccccc23)cc1` gave esBAF inh 61*, Wnt bcat act -2, MITF act 86* and SMARCA2 activ 3.
Cc1noc(C)c1S(=O)(=O)N(C)C[C@H]1Oc2ccc(NC(=O)C3CCCCC3)cc2CC(=O)N([C@@H](C)CO)C[C@H]1C was read as esBAF inh -3, AF4-AF9 inh 0 and FGF22 binding 0.
For COc1ccc(NC(=O)c2c(F)cccc2Cl)cc1S(=O)(=O)N1CCOCC1 the results were esBAF inh -4, AF4-AF9 inh 4, Wnt bcat act -4, FGF22 binding 43*, MITF act -11 and SMARCA2 activ -3.
`O=C(N[C@H]1C=C[C@@H](CC(=O)N2CCCCC2)O[C@@H]1CO)c1cccc(F)c1` gave esBAF inh -5, AF4-AF9 inh -22 and FGF22 binding 1.
OC[C@H]1[C@@H](c2ccc(C#Cc3ccccc3)cc2)[C@@H]2CN(CC3CCOCC3)CCCCN12 was read as AF4-AF9 inh 16 and FGF22 binding 0.
O=C(/C=C\Nc1ccc2c(c1)OCO2)c1ccc2c(c1)OCO2 was read as AF4-AF9 inh 0, Wnt bcat act 34*, FGF22 binding 1, MITF act 13 and SMARCA2 activ 3.

Source: PubChem BioAssay
